Results: PubChem BioAssay AID1159580 (chemical genetic matrix, 2015)
Among all 5,500 compounds or so, about 2,000 (36%) were called active. Roughly 18% stayed inconclusive and do not appear here. No stated cut-off is given here; in the data, active means normalized growth mostly below about 0.91 (no sharp cut-off); inconclusive means no clear call, values can overlap the other calls; inactive means mostly above about 0.92. The list shows a part of the results.

Test: chemical genetic growth profiling, strain panel (AID 1159580);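 further: tested at 20 µM; growth read once vehicle control cultures reached saturation at 30 °C; 1 = growth at the plate median or of vehicle wells; lower values mean less growth of the strain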
Conditions: growth OD
[1] = S. cerevisiae deletion strains, locus YAL013W, strain DEP1, hits give low values
[2] = S. cerevisiae deletion strains, locus YAL040C, strain CLN3, hits give low values
[3] = S. cerevisiae deletion strains, locus YER002W, strain NOP16, hits give low values
[4] = S. cerevisiae deletion strains, locus YGR078C, strain PAC10, hits give low values
[5] = S. cerevisiae deletion strains, locus YNL153C, strain GIM3, hits give low values
[6] = S. cerevisiae deletion strains, locus YNL175C, strain NOP13, hits give low values
[7] = S. cerevisiae deletion strains, locus YNL197C, strain WHI3, hits give low values
[8] = S. cerevisiae deletion strains, locus YNL224C, strain SQS1, hits give low values
[9] = S. cerevisiae deletion strains, locus YOR083W, strain WHI5 (second series), hits give low values
[10] = S. cerevisiae deletion strains, locus YBR229C, strain ROT2, hits give low values
[11] = S. cerevisiae deletion strains, locus YDL101C, strain DUN1, hits give low values
[12] = S. cerevisiae deletion strains, locus YDR150W, strain NUM1, hits give low values
[13] = S. cerevisiae deletion strains, locus YEL061C, strain CIN8, hits give low values
[14] = S. cerevisiae deletion strains, locus YHR030C, strain SLT2, hits give low values
[15] = S. cerevisiae deletion strains, locus YJR043C, strain POL32, hits give low values
[16] = S. cerevisiae deletion strains, locus YJR075W, strain HOC1, hits give low values
[17] = S. cerevisiae deletion strains, locus YLR039C, strain RIC1, hits give low values
[18] = S. cerevisiae deletion strains, locus YLR262C, strain YPT6, hits give low values
[19] = S. cerevisiae deletion strains, locus YMR263W, strain SAP30, hits give low values
[20] = S. cerevisiae deletion strains, locus YNL322C, strain KRE1, hits give low values
[21] = S. cerevisiae deletion strains, locus YPL241C, strain CIN2, hits give low values

Measured: normalized growth

Cc1cccc(C)c1NC(=O)C[N+](C)(C)C
inactive: [1] 1.03 | [2] 0.995 | S. cerevisiae deletion strains, locus YCL061C, strain MRC1 (second series), hits give low values 1 | S. cerevisiae deletion strains, locus YDR363W, strain ESC2, hits give low values 1.01 | [3] 1.01 | [4] 0.984 | S. cerevisiae deletion strains, locus YGR229C, strain SMI1, hits give low values 1 | [5] 1.01 | [6] 0.993 | [7] 0.989 | [8] 1.01 | [9] 1.02

CN1C2CCC1CC(=NO)C2
inactive: [1] 0.993 | [10] 0.982 | [11] 1.02 | [12] 0.991 | [13] 0.997 | [4] 1 | [14] 1.07 | S. cerevisiae deletion strains, locus YHR087W, strain rtc3, hits give low values 0.993 | S. cerevisiae deletion strains, locus YJL187C, strain SWE1, hits give low values 0.989 | [15] 0.986 | [16] 0.984 | S. cerevisiae deletion strains, locus YKL190W, strain CNB1, hits give low values 0.994 | [17] 0.998 | S. cerevisiae deletion strains, locus YLR058C, strain SHM2 (second series), hits give low values 0.983 | S. cerevisiae deletion strains, locus YLR085C, strain ARP6, hits give low values 1.02 | [18] 0.997 | S. cerevisiae deletion strains, locus YML094W, strain GIM5, hits give low values 1.01 | S. cerevisiae deletion strains, locus YMR219W, strain ESC1, hits give low values 1.01 | [19] 0.986 | [5] 1.03 | S. cerevisiae deletion strains, locus YNL298W, strain CLA4 (second series), hits give low values 1.03 | [20] 1 | S. cerevisiae deletion strains, locus YNR030W, strain Alg12, hits give low values 0.986 | S. cerevisiae deletion strains, locus YPL055C, strain LGE1, hits give low values 0.984 | [21] 0.975 | S. cerevisiae deletion strains, locus YPR135W, strain CTF4, hits give low values 1.03

CO[C@@]1(NC(=O)CSCC#N)C(=O)N2C(C(=O)O)=C(CSc3nnnn3C)CS[C@@H]21
inactive: [2] 1.01 | [3] 0.986 | [4] 1 | [16] 1 | [6] 0.995 | [7] 1 | [8] 1 | [9] 1 | [21] 1

CCCc1occc(=O)c1/C=C/O
inactive: [1] 0.98 | S. cerevisiae deletion strains, locus YBR021W, strain FUR4, hits give low values 0.999 | [10] 0.987 | S. cerevisiae deletion strains, locus YCL029C, strain bik1, hits give low values 0.97 | S. cerevisiae deletion strains, locus YDL035C, strain GPR1, hits give low values 0.981 | S. cerevisiae deletion strains, locus YDL074C, strain BRE1, hits give low values 1.01 | [11] 0.982 | S. cerevisiae deletion strains, locus YDL134C, strain PPH21, hits give low values 0.939 | S. cerevisiae deletion strains, locus YDL185W, strain tfp1, hits give low values 0.97 | S. cerevisiae deletion strains, locus YDL192W, strain arf1, hits give low values 0.923 | S. cerevisiae deletion strains, locus YDR101C, strain arx1, hits give low values 0.943 | [12] 0.983 | S. cerevisiae deletion strains, locus YDR162C, strain NBP2, hits give low values 0.927 | S. cerevisiae deletion strains, locus YDR318W, strain mcm21, hits give low values 0.942 | S. cerevisiae deletion strains, locus YDR388W, hits give low values 0.964 | [13] 0.98 | S. cerevisiae deletion strains, locus YER110C, hits give low values 0.963 | S. cerevisiae deletion strains, locus YER155C, strain BEM2, hits give low values 0.967 | S. cerevisiae deletion strains, locus YER167W, strain BCK2, hits give low values 0.936 | S. cerevisiae deletion strains, locus YGL078C, strain dbp3, hits give low values 1 | S. cerevisiae deletion strains, locus YGL086W, strain mad1, hits give low values 0.979 | S. cerevisiae deletion strains, locus YGL248W, strain PDE1, hits give low values 0.949 | [4] 0.964 | S. cerevisiae deletion strains, locus YGR135W, strain pre9, hits give low values 0.948 | S. cerevisiae deletion strains, locus YGR252W, strain gcn5, hits give low values 0.925 | [14] 0.986 | S. cerevisiae deletion strains, locus YHR079C, strain IRE1 (second series), hits give low values 0.959 | S. cerevisiae deletion strains, locus YHR094C, strain hxt1, hits give low values 0.957 | S. cerevisiae deletion strains, locus YHR129C, strain ARP1, hits give low values 0.974 | S. cerevisiae deletion strains, locus YHR200W, strain rpn10, hits give low values 0.95 | S. cerevisiae deletion strains, locus YIL066C, strain RNR3, hits give low values 0.97 | S. cerevisiae deletion strains, locus YIL073C, strain SPO22, hits give low values 0.992 | S. cerevisiae deletion strains, locus YIL125W, strain kgd1, hits give low values 0.964 | S. cerevisiae deletion strains, locus YIR030C, strain dcg1, hits give low values 0.955 | S. cerevisiae deletion strains, locus YJL095W, strain BCK1, hits give low values 0.909 | S. cerevisiae deletion strains, locus YJL134W, strain LCB3, hits give low values 0.984 | S. cerevisiae deletion strains, locus YJL168C, strain set2, hits give low values 0.987 | S. cerevisiae deletion strains, locus YJL187C, strain SWE1 (second series), hits give low values 0.963 | [15] 0.943 | [16] 0.945 | S. cerevisiae deletion strains, locus YKL009W, strain mrt4, hits give low values 1.02 | S. cerevisiae deletion strains, locus YKL068W, hits give low values 0.972 | S. cerevisiae deletion strains, locus YKL085W, strain MDH1 (second series), hits give low values 0.96 | S. cerevisiae deletion strains, locus YKL085W, strain MDH1, hits give low values 0.96 | [17] 0.929 | S. cerevisiae deletion strains, locus YLR058C, strain SHM2, hits give low values 0.973 | S. cerevisiae deletion strains, locus YLR102C, strain apc9, hits give low values 0.966 | [18] 0.922 | S. cerevisiae deletion strains, locus YLR268W, strain sec22, hits give low values 0.98 | S. cerevisiae deletion strains, locus YLR330W, strain CHS5, hits give low values 0.969 | S. cerevisiae deletion strains, locus YLR342W, strain FKS1 (second series), hits give low values 0.982 | S. cerevisiae deletion strains, locus YLR371W, strain rom2, hits give low values 0.964 | S. cerevisiae deletion strains, locus YLR418C, strain cdc73, hits give low values 0.872 | S. cerevisiae deletion strains, locus YML016C, strain PPZ1, hits give low values 0.97 | S. cerevisiae deletion strains, locus YML032C, strain rad52, hits give low values 0.925 | S. cerevisiae deletion strains, locus YML124C, strain tub3, hits give low values 0.954 | S. cerevisiae deletion strains, locus YMR078C, strain ctf18, hits give low values 0.931 | S. cerevisiae deletion strains, locus YMR223W, strain ubp8, hits give low values 0.969 | [19] 0.975 | S. cerevisiae deletion strains, locus YMR307W, strain GAS1, hits give low values 0.94 | S. cerevisiae deletion strains, locus YNL067W, strain RPL9B, hits give low values 0.962 | S. cerevisiae deletion strains, locus YNL233W, strain BNI4, hits give low values 0.962 | S. cerevisiae deletion strains, locus YNL250W, strain rad50, hits give low values 0.975 | S. cerevisiae deletion strains, locus YNL271C, strain bni1, hits give low values 0.972 | S. cerevisiae deletion strains, locus YNL298W, strain CLA4, hits give low values 0.976 | S. cerevisiae deletion strains, locus YNL307C, strain MCK1, hits give low values 0.956 | [20] 0.986 | S. cerevisiae deletion strains, locus YNR052C, strain pop2, hits give low values 0.993 | S. cerevisiae deletion strains, locus YOL006C, strain TOP1, hits give low values 0.854 | S. cerevisiae deletion strains, locus YOL012C, strain htz1 1.14 | S. cerevisiae deletion strains, locus YOL147C, strain pex11, hits give low values 0.983 | S. cerevisiae deletion strains, locus YOR061W, strain CKA2, hits give low values 0.998 | S. cerevisiae deletion strains, locus YOR069W, strain VPS5, hits give low values 0.974 | S. cerevisiae deletion strains, locus YOR136W, strain idh2, hits give low values 0.985 | S. cerevisiae deletion strains, locus YOR144C, strain elg1, hits give low values 0.962 | S. cerevisiae deletion strains, locus YOR184W, strain ser1, hits give low values 0.922 | S. cerevisiae deletion strains, locus YOR316C, strain cot1, hits give low values 0.964 | [21] 0.979 | S. cerevisiae deletion strains, locus YPR119W, strain clb2, hits give low values 0.964 | S. cerevisiae deletion strains, locus YPR141C, strain kar3, hits give low values 0.946 | S. cerevisiae deletion strains, locus YPR163C, strain tif3, hits give low values 0.986 | S. cerevisiae deletion strains, locus YPR167C, strain met16, hits give low values 0.958 | S. cerevisiae deletion strains, strain wtn01, hits give low values 0.995 | S. cerevisiae strains, strain wild type, hits give low values 0.968
active: S. cerevisiae deletion strains, locus YDR502C, strain sam2, hits give low values 0.913 | S. cerevisiae deletion strains, locus YKR001C, strain vps1, hits give low values 0.85
